# Laboratory results from paper PMC11006913.
# Tests used:
# Assay in all cases: PBM; 200 nM protein, PBS
# Details in all cases: dsDNA, one strand shown
# HOXA7 [1] = molecular target: HOXA7 (Homo sapiens, UniProt P31268 116-202)
# PRRX1 [2] = molecular target: PRRX1 (Homo sapiens, UniProt P54821 80-166, F113S)
# HOXB6 [3] = molecular target: HOXB6 (Homo sapiens, UniProt P17509 132-218, K202E)
# ALX1 [4] = molecular target: ALX1 (Homo sapiens, UniProt Q15699 118-204, L144V)
# ALX3 [5] = molecular target: ALX3 (Homo sapiens, UniProt O95076 139-225, N203Q)
# Chain of ALX3 (Homo sapiens, UniProt O95076 139-225, N203Q) (O95076 139-225 N203Q): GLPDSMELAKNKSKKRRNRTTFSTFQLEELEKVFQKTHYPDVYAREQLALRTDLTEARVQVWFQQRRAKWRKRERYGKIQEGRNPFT
# ALX1 [6] = molecular target: ALX1 (Homo sapiens, UniProt Q15699 118-204, L144R)
# Chain of ALX1 (Homo sapiens, UniProt Q15699 118-204, L144R) (Q15699 118-204 L144R): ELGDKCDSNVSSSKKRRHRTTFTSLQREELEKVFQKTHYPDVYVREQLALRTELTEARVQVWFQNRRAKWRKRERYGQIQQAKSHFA
# HOXC10 = HOXC10 (Homo sapiens, UniProt Q9NYD6 254-340, K271E)
# Chain of HOXC10 (Q9NYD6 254-340 K271E): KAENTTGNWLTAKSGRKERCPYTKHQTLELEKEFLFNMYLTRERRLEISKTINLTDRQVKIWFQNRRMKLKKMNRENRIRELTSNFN
# ALX3 [7] = molecular target: ALX3 (Homo sapiens, UniProt O95076 139-225)
# Chain of ALX3 (Homo sapiens, UniProt O95076 139-225) (O95076 139-225): as the sequence (O95076 139-225 N203Q) above, with Q65N counted along it
# PROP1 [8] = molecular target: PROP1 (Homo sapiens, UniProt O75360 56-141)
# Chain of PROP1 (Homo sapiens, UniProt O75360 56-141) (O75360 56-141): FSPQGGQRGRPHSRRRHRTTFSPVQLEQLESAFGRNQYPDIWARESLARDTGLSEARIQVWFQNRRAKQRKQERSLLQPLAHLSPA
# PROP1 [9] = molecular target: PROP1 (Homo sapiens, UniProt O75360 56-141, R99H)
# Chain of PROP1 (Homo sapiens, UniProt O75360 56-141, R99H) (O75360 56-141 R99H): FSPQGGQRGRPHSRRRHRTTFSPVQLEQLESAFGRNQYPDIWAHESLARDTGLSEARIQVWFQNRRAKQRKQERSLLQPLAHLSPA
# ALX3 [10] = molecular target: ALX3 (Homo sapiens, UniProt O95076 139-225, L168Q)
# Chain of ALX3 (Homo sapiens, UniProt O95076 139-225, L168Q) (O95076 139-225 L168Q): as the sequence (O95076 139-225 N203Q) above, with L30Q, Q65N counted along it
# ALX3 [11] = molecular target: ALX3 (Homo sapiens, UniProt O95076 139-225, L168V)
# Chain of ALX3 (Homo sapiens, UniProt O95076 139-225, L168V) (O95076 139-225 L168V): as the sequence (O95076 139-225 N203Q) above, with L30V, Q65N counted along it
# PROP1 [12] = molecular target: PROP1 (Homo sapiens, UniProt O75360 56-141, F88S)
# Chain of PROP1 (Homo sapiens, UniProt O75360 56-141, F88S) (O75360 56-141 F88S): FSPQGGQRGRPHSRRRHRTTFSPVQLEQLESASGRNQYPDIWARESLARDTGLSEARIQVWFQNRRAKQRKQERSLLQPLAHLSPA
# HOXA7 [13] = molecular target: HOXA7 (Homo sapiens, UniProt P31268 116-202, W177C)
# Chain of HOXA7 (Homo sapiens, UniProt P31268 116-202, W177C) (P31268 116-202 W177C): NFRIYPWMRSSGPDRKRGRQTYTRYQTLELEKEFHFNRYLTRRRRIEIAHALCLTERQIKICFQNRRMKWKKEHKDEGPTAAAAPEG
# ALX1 [14] = molecular target: ALX1 (Homo sapiens, UniProt Q15699 118-204)
# Chain of ALX1 (Homo sapiens, UniProt Q15699 118-204) (Q15699 118-204): as the sequence (Q15699 118-204 L144R) above, with R27L counted along it
# ALX3 [15] = molecular target: ALX3 (Homo sapiens, UniProt O95076 139-225, N203S)
# Chain of ALX3 (Homo sapiens, UniProt O95076 139-225, N203S) (O95076 139-225 N203S): as the sequence (O95076 139-225 N203Q) above, with Q65S counted along it
# PRRX1 [16] = molecular target: PRRX1 (Homo sapiens, UniProt P54821 80-166)
# Chain of PRRX1 (Homo sapiens, UniProt P54821 80-166) (P54821 80-166): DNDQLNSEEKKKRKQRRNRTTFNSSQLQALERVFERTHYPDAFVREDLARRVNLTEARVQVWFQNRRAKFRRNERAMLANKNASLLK
# HOXB6 [17] = molecular target: HOXB6 (Homo sapiens, UniProt P17509 132-218)
# Chain of HOXB6 (Homo sapiens, UniProt P17509 132-218) (P17509 132-218): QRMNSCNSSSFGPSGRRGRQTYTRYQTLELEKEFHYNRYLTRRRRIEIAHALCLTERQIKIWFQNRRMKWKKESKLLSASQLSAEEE
# Chain of PRRX1 (Homo sapiens, UniProt P54821 80-166, F113S) (P54821 80-166 F113S): as the sequence (P54821 80-166) above, with F34S counted along it
# Chain of HOXA7 (Homo sapiens, UniProt P31268 116-202) (P31268 116-202): as the sequence (P31268 116-202 W177C) above, with C62W counted along it
# Chain of HOXB6 (Homo sapiens, UniProt P17509 132-218, K202E) (P17509 132-218 K202E): as the sequence (P17509 132-218) above, with K71E counted along it
# Chain of ALX1 (Homo sapiens, UniProt Q15699 118-204, L144V) (Q15699 118-204 L144V): as the sequence (Q15699 118-204 L144R) above, with R27V counted along it
Sequence,binding signal (HOXA7 [1]),binding signal (PRRX1 [2]),binding signal (HOXB6 [3]),binding signal (ALX1 [4]),binding signal (ALX3 [5]),binding signal (ALX1 [6]),binding signal (HOXC10),binding signal (ALX3 [7]),binding signal (PROP1 [8]),binding signal (PROP1 [9]),binding signal (ALX3 [10]),binding signal (ALX3 [11]),binding signal (PROP1 [12]),binding signal (HOXA7 [13]),binding signal (ALX1 [14]),binding signal (ALX3 [15]),binding signal (PRRX1 [16]),binding signal (HOXB6 [17])
TAATTATA,"11.8 upbm affinity estimate (log intensity, higher = more binding, comparable within an allelic series)","11.8 upbm affinity estimate (log intensity, higher = more binding, comparable within an allelic series)","10.3 upbm affinity estimate (log intensity, higher = more binding, comparable within an allelic series)","12 upbm affinity estimate (log intensity, higher = more binding, comparable within an allelic series)","8.6 upbm affinity estimate (log intensity, higher = more binding, comparable within an allelic series)","11.6 upbm affinity estimate (log intensity, higher = more binding, comparable within an allelic series)","12.2 upbm affinity estimate (log intensity, higher = more binding, comparable within an allelic series)","12.8 upbm affinity estimate (log intensity, higher = more binding, comparable within an allelic series)","11.7 upbm affinity estimate (log intensity, higher = more binding, comparable within an allelic series)","11.7 upbm affinity estimate (log intensity, higher = more binding, comparable within an allelic series)","10.9 upbm affinity estimate (log intensity, higher = more binding, comparable within an allelic series)","10.6 upbm affinity estimate (log intensity, higher = more binding, comparable within an allelic series)","8.03 upbm affinity estimate (log intensity, higher = more binding, comparable within an allelic series)","9 upbm affinity estimate (log intensity, higher = more binding, comparable within an allelic series)","12.7 upbm affinity estimate (log intensity, higher = more binding, comparable within an allelic series)","8.74 upbm affinity estimate (log intensity, higher = more binding, comparable within an allelic series)","13.6 upbm affinity estimate (log intensity, higher = more binding, comparable within an allelic series)","12.3 upbm affinity estimate (log intensity, higher = more binding, comparable within an allelic series)"
GGTAATTA,"12.6 upbm affinity estimate (log intensity, higher = more binding, comparable within an allelic series)","11.6 upbm affinity estimate (log intensity, higher = more binding, comparable within an allelic series)","10.4 upbm affinity estimate (log intensity, higher = more binding, comparable within an allelic series)","12.1 upbm affinity estimate (log intensity, higher = more binding, comparable within an allelic series)","8.47 upbm affinity estimate (log intensity, higher = more binding, comparable within an allelic series)","11.8 upbm affinity estimate (log intensity, higher = more binding, comparable within an allelic series)","12.7 upbm affinity estimate (log intensity, higher = more binding, comparable within an allelic series)","12.8 upbm affinity estimate (log intensity, higher = more binding, comparable within an allelic series)","11.9 upbm affinity estimate (log intensity, higher = more binding, comparable within an allelic series)","11.8 upbm affinity estimate (log intensity, higher = more binding, comparable within an allelic series)","11 upbm affinity estimate (log intensity, higher = more binding, comparable within an allelic series)","10.7 upbm affinity estimate (log intensity, higher = more binding, comparable within an allelic series)","7.94 upbm affinity estimate (log intensity, higher = more binding, comparable within an allelic series)","9.03 upbm affinity estimate (log intensity, higher = more binding, comparable within an allelic series)","12.8 upbm affinity estimate (log intensity, higher = more binding, comparable within an allelic series)","8.62 upbm affinity estimate (log intensity, higher = more binding, comparable within an allelic series)","13.5 upbm affinity estimate (log intensity, higher = more binding, comparable within an allelic series)","12.9 upbm affinity estimate (log intensity, higher = more binding, comparable within an allelic series)"
GCTAATTA,"12.1 upbm affinity estimate (log intensity, higher = more binding, comparable within an allelic series)","12 upbm affinity estimate (log intensity, higher = more binding, comparable within an allelic series)","10.1 upbm affinity estimate (log intensity, higher = more binding, comparable within an allelic series)","12.4 upbm affinity estimate (log intensity, higher = more binding, comparable within an allelic series)","8.53 upbm affinity estimate (log intensity, higher = more binding, comparable within an allelic series)","12 upbm affinity estimate (log intensity, higher = more binding, comparable within an allelic series)","12.1 upbm affinity estimate (log intensity, higher = more binding, comparable within an allelic series)","13 upbm affinity estimate (log intensity, higher = more binding, comparable within an allelic series)","12.1 upbm affinity estimate (log intensity, higher = more binding, comparable within an allelic series)","12.3 upbm affinity estimate (log intensity, higher = more binding, comparable within an allelic series)","11.4 upbm affinity estimate (log intensity, higher = more binding, comparable within an allelic series)","11.2 upbm affinity estimate (log intensity, higher = more binding, comparable within an allelic series)","8.03 upbm affinity estimate (log intensity, higher = more binding, comparable within an allelic series)","8.89 upbm affinity estimate (log intensity, higher = more binding, comparable within an allelic series)","13.1 upbm affinity estimate (log intensity, higher = more binding, comparable within an allelic series)","8.71 upbm affinity estimate (log intensity, higher = more binding, comparable within an allelic series)","13.7 upbm affinity estimate (log intensity, higher = more binding, comparable within an allelic series)","12.5 upbm affinity estimate (log intensity, higher = more binding, comparable within an allelic series)"
CGTAATTA,"12 upbm affinity estimate (log intensity, higher = more binding, comparable within an allelic series)","11.5 upbm affinity estimate (log intensity, higher = more binding, comparable within an allelic series)","10.2 upbm affinity estimate (log intensity, higher = more binding, comparable within an allelic series)","12 upbm affinity estimate (log intensity, higher = more binding, comparable within an allelic series)","8.47 upbm affinity estimate (log intensity, higher = more binding, comparable within an allelic series)","11.7 upbm affinity estimate (log intensity, higher = more binding, comparable within an allelic series)","12.3 upbm affinity estimate (log intensity, higher = more binding, comparable within an allelic series)","12.7 upbm affinity estimate (log intensity, higher = more binding, comparable within an allelic series)","11.6 upbm affinity estimate (log intensity, higher = more binding, comparable within an allelic series)","11.5 upbm affinity estimate (log intensity, higher = more binding, comparable within an allelic series)","10.7 upbm affinity estimate (log intensity, higher = more binding, comparable within an allelic series)","10.2 upbm affinity estimate (log intensity, higher = more binding, comparable within an allelic series)","7.88 upbm affinity estimate (log intensity, higher = more binding, comparable within an allelic series)","8.91 upbm affinity estimate (log intensity, higher = more binding, comparable within an allelic series)","12.7 upbm affinity estimate (log intensity, higher = more binding, comparable within an allelic series)","8.56 upbm affinity estimate (log intensity, higher = more binding, comparable within an allelic series)","13.5 upbm affinity estimate (log intensity, higher = more binding, comparable within an allelic series)","12.4 upbm affinity estimate (log intensity, higher = more binding, comparable within an allelic series)"
